Source: PubChem (National Center for Advancing Translational Sciences (NCATS))
D2 antag: D2 dopamine receptor (human) antagonism | P14416 | HEK293 TREx D2 cells, calcium flux, dopamine EC80 | inhibition, % at 10 µM | 2% of 340,000 active; in the data active means inhibition above about 30%; inactive means below that, where a call was filed; further: 0% is about no effect
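In this primary screen, negative modulation is detected by tracking calcium flux after an EC80 dopamine challenge in inducible HEK293 T-REx D2 cells preexposed to test compound for 180 s.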
D2 ag-1: activates the human D2 dopamine receptor. P14416. HEK293 T-REx D2 cells, calcium flux agonist mode. activation, % at 2 µM. 0.53% of 340,000 active;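 active means activation over 3 SD above normal in the single-dose calcium agonist read, cut at about 30% in these data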; further: 0% is about no effect
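Tetracycline-induced HEK293 Trex cells with D2 receptor force-coupled to calcium signaling, plated overnight at 30 C and loaded with no-wash calcium dye. Calcium flux read kinetically for 180 s after compound addition; responses flag agonists.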
D2 PAM-1: positive allosteric modulators of human D2 dopamine receptor; P14416; HEK293 T-REx D2, calcium flux, EC20 dopamine potentiation; potentiation, % at 10 µM; 0.34% of 340,000 active;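 active means potentiation over 3 SD above the plate norm, cut at about 30% in these data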; further: 0% is about no effect
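Using a no-wash calcium dye in inducible, force-coupled HEK293 Trex cells expressing D2, we tracked fluorescence each second for 180 s after compound, then for 180 s after EC20 dopamine to detect augmented signalling.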
D2 ag-2: human D2 receptor agonism in beta-arrestin assay | 0.084% of 360,000 active | activation, % (test concentration not listed) | DiscoveRx PathHunter D2 beta-arrestin, luminescence, 90 min; 100% = 57 uM dopamine signal; in the data active means activation above about 40%; inconclusive means between about 15% and that limit
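Agonist mode: compounds alone added to overnight-plated D2 PathHunter cells for 90 min at 37 C, with 57 uM final dopamine (EC100) defining full response. Beta-arrestin recruitment detected by chemiluminescent reagent, read after 1 h at ambient temperature.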
D2 PAM-2: human D2 receptor positive allosteric modulation | DiscoveRx D2 beta-arrestin cells, luminescence, 90 min; 100% = 57 uM dopamine signal | potentiation, % (test concentration not listed) | 0.23% of 360,000 active; in the data active means potentiation above about 50%; inconclusive means mostly about 30% to 49%
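PathHunter D2 cells, attached overnight at 37 deg C, received compound in DMSO plus dopamine at EC20 (50 nM final) for 90 min at 37 deg C. Beta-arrestin recruitment was read as luminescence after 1 h with detection reagent at ambient temperature.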
D3 ag: activates human D3 dopamine receptor beta-arrestin recruitment; shares compounds with D2 ag-1; Potency, µM (titrated, usually from 76.9 µM), without a hit: at the top dose activation, hits mostly activators; DiscoveRx D3 beta-arrestin cells, luminescence, 90 min; AID 720506; 4% of 2,300 active;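 further: potency means the concentration at half of the fitted maximal effect; 100% = dopamine control response; nearly all actives have a fitted effect of over 70% in size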
Target sequence (P35462 whole entry, looked up): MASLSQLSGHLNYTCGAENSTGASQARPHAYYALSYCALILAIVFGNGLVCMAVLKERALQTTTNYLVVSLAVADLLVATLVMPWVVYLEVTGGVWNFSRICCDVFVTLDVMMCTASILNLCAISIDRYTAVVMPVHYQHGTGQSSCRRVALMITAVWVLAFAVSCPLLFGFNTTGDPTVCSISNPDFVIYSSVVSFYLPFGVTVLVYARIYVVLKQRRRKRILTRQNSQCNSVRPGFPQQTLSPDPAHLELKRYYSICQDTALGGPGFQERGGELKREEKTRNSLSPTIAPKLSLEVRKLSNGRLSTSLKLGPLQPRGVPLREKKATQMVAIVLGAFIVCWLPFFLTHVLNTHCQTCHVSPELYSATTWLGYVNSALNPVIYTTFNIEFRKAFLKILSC
D2 ag-3: activates human D2 dopamine receptor in D3 counterscreen | AID 720507 | DiscoveRx PathHunter D2 beta-arrestin, luminescence, 90 min; response scale: percent relative to full dopamine signal | 5.9% of 2,300 active | Potency, µM (top dose mostly 76.9 µM), for the others: at the highest dose activation, most hits filed as activators | shares compounds with D2 ag-1; further: potency means the concentration at half of the fitted maximal effect; % of control where 0% means no effect; nearly all actives have a fitted effect of over 70% in size
* marks the source's active call; other numbers are inactive results; ? = inconclusive; . = no result given; ! = a repeat was not active. This is a sample that favours compounds with a hit; in the whole collection about 2.4% have one here. Unless noted, the call rests on the fitted dose curve; in most records, active means well fitted activation curve with a large enough effect; inconclusive means small, poorly fitted or top-dose-only effect; inactive means flat fitted curve, though single readings scatter.

SMILES	D2 antag	D2 ag-1	D2 PAM-1	D2 ag-2	D2 PAM-2	D3 ag	D2 ag-3
Cc1ccc2c(c1)C1CN(C)CCC1N2C(=O)/C=C/c1ccc2c(c1)OCO2 (configuration not stated)	21	0	-10	-2	-11	.	.
O=C(Nc1ccc2c(c1)OCCO2)c1cccn(Cc2cccc([N+](=O)[O-])c2)c1=O	.	7	-7	.	.	.	.
NCCc1c[nH]c2ccc(C(N)=O)cc12	11	3	-8	-6	-1	.	.
COC(=O)C1=C(c2ccc(-c3ccccc3)c(F)c2)C[C@@H]2CC[C@H]1N2C(=O)NCCOc1ccccc1Cl	-8	0	-5	-3	-16	-1%	0%
O=C(Nc1ccc2c(c1)OCO2)c1cccn(Cc2ccc(F)cc2)c1=O	.	1	2	.	.	.	.
CC(=O)OCC12CC(OC(=O)CC(C)C)C(C)=CC1OC1C(O)C(OC(C)=O)C2(C)C12CO2 (configuration not stated)	.	.	.	-7	-21	.	.
COC(=O)C1=C(c2cc3ccccc3s2)C[C@@H]2CC[C@H]1N2C(=O)NC1CCCCC1	.	.	.	5	-17	.	.
CCc1ccc(CNCCc2c[nH]c3ccccc23)cc1	14	7	-16	-3	-77	-14%	-1%
c1ccc(CN2CCc3nc4ccccc4cc3C2)cc1	76*	78*	-28	95*	27	.	.
CN1C[C@H](C(=O)N[C@]2(C)O[C@@]3(O)[C@@H]4CCCN4C(=O)[C@H](Cc4ccccc4)N3C2=O)CC2c3cccc4[nH]cc(c34)C[C@H]21 (some centres not stated)	88*!	81*!	-10	?	-6	-2%	?
CN(C)C1(CNC(=O)c2ccc(NS(=O)(=O)c3ccc(Cl)c(Cl)c3)cc2)CCCCC1	8	1	0	-1	-3	.	.
CCCCOCCCN1C(C)=CC(=C2C(=O)NC(=S)NC2=O)C=C1C	18	0	-10	-4	-1	-11%	-5%
CC(CCc1ccccc1)NC(C)C(O)c1ccc(O)cc1 (configuration not stated)	64*	71*	-25	-4	-14	11%	13%
CCOc1ccccc1NC(=O)c1cccn(Cc2ccccc2C)c1=O	.	1	12	.	.	.	.
O=C1c2ccccc2-c2c1nc1c([n+]2[O-])CCCC1	15	29	-6	-13	-26	-66%	-21%
CNCCc1ccc(O)c(O)c1	.	.	.	76*	66*	.	.
CCCOC(=O)c1ccccc1C(=O)OCCC	-5	-1	7	8	-8	-8%	-3%
c1ccc(CCN2CCC(N3CCN(c4ccccc4)CC3)CC2)cc1	72*	74*	-21	?	-4	?	?
CCCNC(=O)N1[C@H]2CC[C@@H]1C(C(=O)OC)=C(c1ccc(-c3ccccc3)c(F)c1)C2	-10	1	-6	-1	-17	1%	?
O=[N+]([O-])c1cccc(CN2CCN(Cc3ccc(Br)cc3)CC2)c1	90*	2	-23	-2	-4	.	.
N#C/C(N)=C(/N)C#N	4	0	12	-5	-13	-4%	-5%
CC(C)N1CC=C(c2c[nH]c3ccccc23)CC1	.	.	.	-1	-39	.	.
CCN(CC)C(=O)c1ccc(NC(=O)CCn2nc(-c3ccc(Cl)cc3)c3ccccc3c2=O)cc1	.	-1	-9	.	.	.	.
CN1/C(=C\C=C2C(=O)NC(=O)NC2=O)C(C)(C)c2ccccc21	-14	50*	.	-4	1	.	.
CN(C(=O)Oc1cccc2ccccc12)C1C=CCC1 (configuration not stated)	.	.	.	1	2	.	.
CN(C)[C@@H]1C(=O)C(C(N)=O)=C(O)[C@@]2(O)C(=O)C3=C(O)c4c(O)cccc4[C@@](C)(O)C3[C@H](O)C12 (some centres not stated)	2	1	12	9	-1	.	.
N#Cc1ccccc1NC(=O)c1cccn(Cc2ccccc2)c1=O	.	1	17	.	.	.	.
COC(=O)C1=C(c2ccc(C(C)=O)cc2)C[C@@H]2CC[C@H]1N2C(=O)NC(C)C	52*	0	-6	1	-3	.	.
Cc1cc(C)cc(NC(=O)CN2C(=O)CN=C(c3ccccc3)c3cc(Cl)ccc32)c1	.	0	-9	.	.	.	.
